BRCA1 expr up: increases BRCA1 expression. MCF7-BRCA1-FFLuc reporter, luminescence, 48 h; response scale: scaled: vehicle 0%, 10 µM genistein 100%. Potency, µM (doses to about 46.1 µM), inactives show top-dose activation, usual class: activators. hit rate 1.1% among 380,000; further: nearly all actives have a fitted effect of over 80% in size
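Cells: MCF7-BRCA1-FFLuc, 2000/well. Exposure: 48 h, 37 °C, 5% CO2. Read: luminescence, 15 min post-substrate. Controls: genistein 10 microM (maximal activation), DMSO (neutral).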
ERG Ets-DNA blk: ERG Ets/DNA interaction inhibition; fluorescence polarization, His-ERG Ets domain / labelled DNA; Potency, µM (titrated, usually from 76.9 µM), for the others: at the top dose FP activity, negative = inhibition, hits mostly inhibitors; hit rate 0.028% among 370,000; AID 624246; active means well fitted inhibition curve with a large enough effect in the polarisation, with a control signal flat; inconclusive means small, poorly fitted or top-dose-only effect, or effect the other way, or a change in a side signal; inactive means no such curve, though single readings can be large or run the other way; the % refers to the polarisation;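 further: polarization taken with two DNA probes labelled with fluorescein and Texas red; % of control where 0% means no effect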
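His-tagged ERG Ets domain (1 uM in the protein solution; 300mM KCl, 50mM Tris-HCl, 1mM EDTA, 1mM DTT, pH 7.5) received compound, then a probe mix of 5 nM fluorescein-DNA and 100nM Texas-615-DNA. Fluorescence polarization was read for both dyes.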
GoLoco inh red: inhibitors of human Gai1-RGS12 GoLoco interaction (red fluorophore); P63096; Gai1:RGS12 GoLoco peptide FP, rhodamine, 10 min; Potency, µM (series often up to 61.6 µM), inactives show at the top dose activity, negative = inhibition, hits mostly inhibitors; hit rate 0.44% among 230,000; active means well fitted inhibition curve with a large enough effect, not every such curve was filed as active; inactive means no such curve, though single readings can be large or run the other way; further: on the % scale 0 is the no-effect control and ±100 the full control effect; nearly all actives have a fitted effect of over 30% in size
Target sequence (P63096 whole entry, looked up): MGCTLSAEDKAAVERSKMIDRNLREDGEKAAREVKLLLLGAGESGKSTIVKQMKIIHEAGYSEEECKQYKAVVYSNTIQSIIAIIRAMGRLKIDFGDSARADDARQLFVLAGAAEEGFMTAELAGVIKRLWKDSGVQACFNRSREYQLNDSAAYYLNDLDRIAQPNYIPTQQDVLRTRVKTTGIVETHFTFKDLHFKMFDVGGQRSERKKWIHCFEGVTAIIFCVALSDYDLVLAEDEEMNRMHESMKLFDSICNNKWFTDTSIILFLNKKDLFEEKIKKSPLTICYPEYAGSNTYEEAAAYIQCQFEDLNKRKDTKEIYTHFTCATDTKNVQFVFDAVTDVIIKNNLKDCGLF
Apoferritin bind: binds horse apoferritin like a general anesthetic | P02791 | apoferritin/1-aminoanthracene competitive binding, fluorescence | Potency, µM (top dose mostly 77.5 µM), for inactives: top-dose activity change, negative = displacement, usual class: inhibitors | hit rate 0.074% among 350,000 | AID 485281; further: on the % scale 0 is the no-effect control and ±100 the full control effect; nearly all actives have a fitted effect of over 20% in size
Target sequence (P02791 2-175 limits assumed): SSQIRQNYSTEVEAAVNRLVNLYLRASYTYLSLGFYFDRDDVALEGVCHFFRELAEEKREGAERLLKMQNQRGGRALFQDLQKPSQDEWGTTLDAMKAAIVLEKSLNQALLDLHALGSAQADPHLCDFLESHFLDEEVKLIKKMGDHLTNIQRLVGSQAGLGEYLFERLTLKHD
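Horse-spleen apoferritin (10 uM) was mixed with 50% saturated 1-aminoanthracene in PBS, exposed to compounds for 10 min at room temperature, and read for fluorescence (ex 380 nm, em 535 nm). Competitive displacement was fitted with a four-parameter Hill equation.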
Starred values were filed as active, the others as inactive; i = inactive; ? = inconclusive; nt = not tested or not shown; ! = not confirmed by another sample; [ ] = remark or other dose. Most compounds without a hit are left out; they make up all but 1.2% or so of the library. Unless noted, the call rests on the fitted dose curve; in most records, active means well fitted curve in the direction sought with a large enough effect; inconclusive means small, poorly fitted or top-dose-only effect, or another doubt; inactive means no such curve, though single readings can be large; an effect the other way counts as inactive or inconclusive. Potency means the concentration at half of the fitted maximal effect.

SMILES | BRCA1 expr up | ERG Ets-DNA blk | GoLoco inh red | Apoferritin bind
COc1ccc(CCN2CCCC(CN(C)C(=O)c3cc(C)oc3C)C2)cc1 (configuration not stated) | 7.94µM* | -16.2% | nt | -12.3%
CC(=O)[O][Hg][c]1ccccc1 | nt | nt | 1.58µM*! | -9.9%
O=C(O)c1cc[c]([Hg][Cl])cc1 | -47.1% | 6.2% | 1.26µM* | nt
COc1ccc(CCN2CCC(CNC(=O)c3cnn(-c4ccc(C)cc4)c3C3CCN(C(=O)OC(C)(C)C)CC3)CC2)cc1 | nt | 2.1% | nt | 42.4%
NCCc1ccc(S(=O)(=O)O)cc1[N+](=O)[O-] | nt | nt | 6.4%[14.2 µM] | nt
CS(=O)(=O)NNC(=O)Cn1nnc(-c2ccc(OCc3ccccc3Cl)cc2)n1 | 11.2µM* | 3.2% | nt | nt
CCN1C(=O)C(=C/C=C/c2ccco2)C(=O)N(CC)C1=S | -32.0% | 153.1% | -54.8% | -12.9%
COc1ccc(-c2nc3ccccc3c(=O)o2)cc1 | 14.1µM* | -2.2% | 8.3% | -3.4%
C[CH2][Hg][S]c1ccccc1C(=O)O | -79.2% | -10.8% | 28.2µM* | 6.5%
CC(C)[C@H]1C(=O)N2CCC[C@H]2[C@]2(O)O[C@](NC(=O)[C@@H]3C=C4c5cccc6[nH]cc(c56)C[C@H]4N(C)C3)(C(C)C)C(=O)N12 | -2.7% | 0.0% | 11.2µM* | 25.2%
CN(N=O)c1ccc(O)c(O)c1 | nt | nt | 4.47µM* | nt
CC1OC(C[N+](C)(C)C)CC1O (configuration not stated) | 9.1% | -1.7% | nt | nt
COC1C(C)OC(OC2CC(C)(O)Cc3cc4c(c(O)c32)C(=O)c2c(O)cc3c(c2C4=O)OC2OC3(C)C(O)C(N(C)C)C2O)C(OC)C1(C)OC (configuration not stated) | -83.1% | 7.08µM* | nt | nt
O=C(O)CCn1cc(C=C2C(=O)NC(=S)NC2=O)c(-c2cc3ccccc3oc2=O)n1 | 5.8% | 57.6% | 140.2% | ?
CCN1/C(=C\C=C\C2=[N+](CC)c3ccccc3C2(C)C)C(C)(C)c2ccccc21 | -93.9% | -161.3% | i | 28.2µM*
CNC(=O)OCCc1n(C)cc[n+]1C | 1.4% | -9.2% | 1.58µM* | -1.5%
C/C(=N\OC(=O)NC(C)C)c1sc(-c2ccccc2)nc1C | 5.62µM* | 8.6% | -2.0% | -17.4%
CC(=O)O[C@H]1C(=O)[C@@]2(C)C([C@H](OC(=O)c3ccccc3)[C@]3(O)C[C@H](OC(=O)[C@H](O)[C@@H](NC(=O)c4ccccc4)c4ccccc4)C(C)=C1C3(C)C)[C@]1(OC(C)=O)CO[C@@H]1C[C@@H]2OC(=O)[C@H](C)NC(=O)c1ccc(-c2c3ccc(=O)cc-3oc3cc(O)ccc23)c(C(=O)O)c1 (some centres not stated) | nt | nt | 2µM* | 133.3%[15.3 µM]
COc1cc2c3cc1Oc1c(O)c(OC)cc4c1[C@@H](Cc1ccc(cc1)Oc1cc(ccc1O)C[C@H]3N(C)CC2)N(C)CC4 | nt | nt | 6.9%[14.2 µM] | nt
O=S(=O)(O)F | nt | nt | -34.5% | nt
Nc1ccc2c(c1)Cc1cc([N+](=O)[O-])ccc1-2 | 10µM* | 1.2% | 44.0% | -18.6%
NC(Cc1nc2ccccc2[nH]1)c1ccc(Cl)cc1 (configuration not stated) | 11.2µM* | 0.5% | 9.7% | -6.5%
COc1ccc(OC)c(NC(=O)Cn2cc(C(=O)c3ccccc3F)c3ccccc32)c1 | -30.0% | 1.3% | nt | -1.5%
CC(C)CNCCc1ccccn1 | nt | nt | 4.1%[14.2 µM] | nt
CN(C)c1ccc(/C=C2/C(=N\O)C3CCN2CC3)cc1 | 3.98µM* | 0.0% | 6.7% | -12.5%
SMILES | BRCA1 expr up | ERG Ets-DNA blk | GoLoco inh red | Apoferritin bind
CC1=C/C(=N\NC(=S)NCCc2ccccc2)CC(C)(C)C1 | 11.2µM* | -1.9% | 8.5% | -5.6%
c1nc(N2CC2)c2cnn([C@@H]3CCCCO3)c2n1 | nt | nt | 2.3%[14.2 µM] | nt
COc1cc2c(cc1OC)-c1c(O)c(OC)cc3c1[C@H](C2)N(C)CC3 | nt | nt | 11.2µM* | nt
CC(=O)c1ccc(NC(=O)CSc2nc(=O)cc(N)n2-c2ccccc2)cc1 | 10µM* | 13.7% | 14.1% | -4.2%
NC(Cc1cc(O)c(O)cc1O)C(=O)O (configuration not stated) | -7.1% | nt | 14.1µM* | nt
C[C@]12CC[C@H](O)CC1=CC[C@@H]1[C@@H]2CC[C@]2(C)C(=O)CC[C@@H]12 | 4.4% | 18.4% | nt | nt
N[C@H](Cc1c[nH]c2ccccc12)P(=O)(O)O | nt | nt | 7.7%[14.2 µM] | nt
C[C@H]1C2C=C[C@H]1[C@@H](C(=O)O)[C@@H]2c1c2ccc(=O)c(O)c-2oc2c(O)c(O)ccc12 | nt | nt | -35.5%[14.2 µM] | nt
COc1cc2c(cc1OC)[C@@]13CCN4C=C5CCO[C@H]6CC(=O)N2[C@@H]1C6[C@H]5C[C@H]43 (some centres not stated) | nt | nt | 4.5%[14.2 µM] | nt
CC(Cl)CCl (configuration not stated) | nt | nt | 2.8% | nt
CCC(Cl)[N+](=O)[O-] (configuration not stated) | nt | nt | 1.4% | nt
CC(=O)/C=C/c1ccccc1 | 14.0% | -0.7% | 7.5% | nt
Cc1cccc(OCCn2c(=O)oc3ccc(C)cc32)c1 | 8.91µM* | -3.6% | -13.8% | -12.0%
Cc1ccc(C2(c3ccc(C)c(O)c3C)CCN(C)CC2)c(C)c1O | nt | nt | 0.4%[14.2 µM] | nt
CC(C)[N+](C)(CCC(C(N)=O)(c1ccccc1)c1ccccc1)C(C)C | -2.6% | -15.2% | 5.01µM*! | -11.0%
NCCc1cc(O)c(O)cc1O | 20.3% | ? | 25.1µM* | -1.2%
Cc1cc(C(=O)CS(=O)(=O)c2ccc(F)cc2)cc(C)c1OC(=O)N(C)C | 3.98µM* | -12.4% | 13.6% | -19.5%
CCC(=O)C(CCN1CCOCC1)(c1ccccc1)c1ccccc1 | -1.1% | 2.9% | nt | nt
NC1=NC([S][Hg][c]2ccc(N)cc2)c2ncn([C@@H]3O[C@H](CO)[C@@H](O)[C@@H]3O)c2N1 (some centres not stated) | nt | nt | 0.501µM* | nt
Cc1ccc(N/N=C/C=C/c2ccco2)cc1 | 7.94µM* | -1.0% | nt | nt
COc1ccc2c3c([nH]c2c1)C(C)=NCC3 | -0.3% | -5.8% | 12.6% | i
CCCCCCC[n+]1ccc(-c2cc[n+](CCCCCCC)cc2)cc1 | -83.6% | 5.4% | 7.94µM*! | -2.5%
C=CCN1C(=O)NC(=O)/C(=C\c2ccc(-c3ccccc3[N+](=O)[O-])o2)C1=O | -32.2% | -0.4% | 18.7% | 39.8µM*
C[C@H]1OC[C@@H](C[N+](C)(C)C)O1 | -46.3% | 6.0% | 3.98µM* | -7.9%
Cc1ccc2c(c1N)C(=O)c1ccccc1C2=O | 10µM* | 15.3% | 46.7% | nt
CCN(CC)C(=O)c1ccc(NC(=O)c2cccc(S(=O)(=O)N3CCN(C)CC3)c2)cc1 | -16.8% | -12.6% | nt | -6.5%
CN(C)CCC(C#N)(c1ccccc1)c1ccccc1 | nt | nt | 1.3%[14.2 µM] | nt
c1ccc(CCNCc2ccccc2)cc1 | 17.2% | nt | 128.8% | -3.8%
CC1=NCCc2c1[nH]c1cc(O)ccc21 | -2.7% | -3.9% | 28.2µM*! | i
CCNC(C)(C)[C@@H](SS)c1ccc(Br)cc1 | nt | nt | -8.6%[14.2 µM] | nt
